This is an account of results in PubChem BioAssay AID1347075 (National Center for Advancing Translational Sciences (NCATS), 2019).

Structures are written as SMILES. The campaign covered roughly 400,000 compounds. About 5,500 (1.4%) were called active. Another 9% or so got no clear call; they are omitted. The sample as a whole holds a higher share of actives than the screen did. Values without a mark were called inactive. Calls come from the whole dose curve; as a rule, active = well fitted cell-killing curve with a large enough effect; inconclusive = small, poorly fitted or top-dose-only effect, or effect the other way; inactive = flat fitted curve, though single readings scatter.
% is set by controls: 0 for no effect and ±100 for the full control effect; potency is the fitted concentration of half-maximal effect.

This test in a line: qHTS assay for MDR1-selective chemotherapeutics: Primary screen using the parental adenocarcinoma cell KB-3-1. Note: nearly all actives have a fitted effect of over 60% in size. The settings on record: KB-3-1 viability, CellTiter-Glo ATP luminescence, 72 h; series mostly up to 46.1 µM; activity change, negative = cytotoxic: at the top concentration. An excerpt:
A prime difficulty in effectively treating cancer is the development of cellular resistance to multiple structurally unrelated anticancer drugs, a phenomenon known as multidrug resistance (MDR). […] Numerous strategies to overcome P-gp-mediated MDR have been explored, including the design of drugs that evade recognition and efflux, and development of inhibitors to block efflux and restore drug accumulation. […] An alternative approach is to exploit resistance by identifying drugs that target MDR cells over the non-resistant parental cells from which they were selected. […] The development of MDR1-selective agents represents a new strategy for resolving multidrug resistance, as it remains a long-standing clinical challenge for cancer chemotherapy.
Our goal is to identify compounds that selectively kill P-gp-expressing MDR cells. We will identify MDR1-selective compounds by comparing toxicity of compounds in the screening library against parental, drug-naive (KB-3-1) adenocarcinoma cells as well as their drug-selected MDR sub-line (KB-V1). The differential toxicity of compounds against these two cell lines will be used to identify MDR1-selective compounds, whose cytotoxicity is potentiated, rather than diminished, by P-gp expression. This assay will be utilized to conduct a quantitative high-throughput screen (qHTS) in collaboration with the NIH Chemical Genomics Center to identify selective agents, and probe hits arising from the screen will be validated using secondary assays and characterized through a well-established follow-up research program. This screen was run against the entire NCGC library collection of about 400,000 compounds.
NIH Molecular Libraries Probe Production Network [MLPCN]
NIH Chemical Genomics Center [NCGC]
PI: Michael Gottesman PhD, National Cancer Institute, NIH
Briefly, 5 microL of media containing either KB-3-1 cells (columns 1-2, 4-48) are dispensed into Greiner white, treated solid-bottom 1536-well assay plates (media-only control is added to column 3). Compounds are then transferred via Kalypsys pin tool equipped with 1536-pin array (10 nL slotted pins, V&P Scientific, San Diego, CA). Following addition of compound, the plates are incubated at 37 degrees C for 72 hours. CellTiter-Glo (2.5 µL/well) is then added, and the plates are read in a ViewLux reader (Perkin-Elmer, clear luminescence filter, 1 second exposure, 1x binning) following a 10 minute incubation. All cells are dispensed in DMEM phenol-red free media containing 10% FBS.
Library plates were screened starting from the lowest and proceeding to the highest concentration. Vehicle-only plates, with DMSO being pin-transferred to columns 5-48, will be inserted uniformly at the beginning and the end of each library in order to monitor and record any shifts in the background, which can be affected by reagent dispensers or loss in enzyme activity over time. Screening data will be corrected, normalized, and concentration-effect relationships will be derived by using publicly-available NCGC, NCATS curve fitting algorithms (http://ncgc.nih.gov/pub/openhts).
On the technique in general: In qHTS, concentration-response curves come from the screen itself.
`CC1CN(S(=O)(=O)c2ccc(C(=O)Nc3sccc3C(N)=O)cc2)CC(C)O1` (stereo not given): the “activity change, negative = cytotoxic” value was -4.42%.
The same measure, in the same setting: next, `COc1ccccc1CNS(=O)(=O)c1cc(Br)cc2c1N(C(C)=O)C(C)C2` (stereo not given): -14.7%.
As for `CC(=O)Nc1ccc(NC(=O)CCCc2nc(-c3ccc(C(C)(C)C)cc3)no2)cc1`, the “activity change, negative = cytotoxic” value is -10.4%.
On the same count and under the same terms, the figure for `O=C(NCc1ccccc1)C1CCN(S(=O)(=O)c2ccc3[nH]c(=O)ccc3c2)CC1` is 0.516%; for `Cc1nc2ccc(S(=O)(=O)N(CC(=O)Nc3ccc(F)cc3)Cc3ccccc3)cc2s1` it is 2.96%; for `CCOC(=O)C/C(C)=N\Nc1ccc([N+](=O)[O-])cc1[N+](=O)[O-]` it is -5.18%.
`CCOCCn1ccc2c(OCC(=O)NCc3ccc(C)cc3)cccc2c1=O`: the “activity change, negative = cytotoxic” value is 7.56%.
Consider `Cc1cc(C)cc(NC(=O)CCS(=O)(=O)c2cc3c4c(c2)CCN4C(=O)CC3)c1`, for which the “activity change, negative = cytotoxic” value is -8.73%.
With `CN(C)c1ccc(/C=C/c2c3ccccc3nc3ccccc23)cc1`, the “activity change, negative = cytotoxic” value was 6.58%.
Turning to `CCc1nc(C)ccc1OCC(=O)N(CC)CC`, the “activity change, negative = cytotoxic” value was -4.05%.
Still for that read-out and setting: next, `COc1ccc(OC)c(NC(=O)Cn2c(=O)n(Cc3ccccc3)c(=O)c3ccccc32)c1`: -13.4%.
Still for that read-out and setting: next, `COc1ccc(-c2c(C)cc3oc(=O)cc(-c4ccccc4)c3c2C)cc1C=O`: 0%; `COc1ccc(CNc2nc(-c3ccc(Cl)cc3)nn2C(=O)c2ccccc2)cc1`: -6.28%.
On the same count and under the same terms, next, `COc1cc(OC)cc(C(=O)NC(C(=O)N2CCC2)C(C)C)c1` (stereo not given): 3.72%.
With `COc1ccc(-c2cc(NC=O)c3ncc(-c4cccc(C(=O)N(C)C)c4)n3c2)c(OC)c1`, the “activity change, negative = cytotoxic” value was -0.891%.
On to `Cn1c(=O)c2c(ncn2CC(=O)Nc2cccc(C(F)(F)F)c2)n(C)c1=O`, for which the “activity change, negative = cytotoxic” value is -2.81%.
`CCOCCCNC(=O)c1cn(CC)c2ccc(S(=O)(=O)N3CCc4ccccc4C3)cc2c1=O`: the “activity change, negative = cytotoxic” value is -12.4%.
Still for that read-out and setting: the figure for `Cc1c2cnn(-c3ccccc3)c(=O)c2c(C)n1C(C)C(=O)Nc1ccc(Br)cc1F` (stereo not given) is 5.69%; for `COc1ccc(CCNS(=O)(=O)c2ccc(C(=O)NCc3ccco3)cc2)cc1OC` it is 0.297%; for `COc1ccc2ncc3c(-c4ccc(C)c(C)c4)nn(CC(=O)NC4CCCC4)c3c2c1` it is 1%.
Take `O=c1oc2ccccc2cc1-c1cn(-c2ccccc2)c(=S)[nH]1`: the Potency is 3.66 µM (active).
As for `COc1cc(NS(=O)(=O)c2cccs2)cc(OC)c1`, the “activity change, negative = cytotoxic” value was 7.71%.
`COCCNC(=O)c1ccc2c(c1)N=C(C)c1cc(C)ccc1S2`: the Potency is 0.651 µM (active).
Take `C=CCn1nc(C(=O)OCC)cc1-c1sc(NC(=O)c2ccccc2)nc1C`: the “activity change, negative = cytotoxic” value is 8.61%.
Turning to `CSc1nc(N(C)NC(=O)c2cccc(C)c2)c2ccccc2n1`, the Potency was 0.184 µM (active).
For `COc1cccc(-c2cnc3c(NC(C)=O)cc(-c4cc(F)ccc4OC)cn23)c1`, the Potency was 16.4 µM (active).
As for `CCN(C(=O)c1sc2cc(OC)ccc2c1Cl)c1ccccc1`, the Potency is 20.6 µM (active).
For the compound `CCCN1CCc2nc(N3CCN(C)CC3)ncc2C1`, the “activity change, negative = cytotoxic” value was 0.109%.
For `CCOC(=O)C=Cc1ccc(C(=O)OCC)[nH]1`, the Potency was 7.31 µM (active).
As to `Cc1cccc(N2CCN(C(=O)c3ccc(Nc4nc5ccccc5n5nnnc45)cc3)CC2)c1C`, the “activity change, negative = cytotoxic” value was 10.5%.
On to `COCCN(Cc1ccco1)C(=O)Cn1ncc2c([nH]c3ccccc32)c1=O`, for which the “activity change, negative = cytotoxic” value was 0%.
For `Cc1ccc(CS(=O)(=O)c2ncc(Cl)c(C(=O)Nc3nnc(C)s3)n2)cc1`, the Potency is 20.6 µM (active).
On to `Cc1cccn2c(=O)c(C(=O)NC(C)c3ccccc3)cnc12` (stereo not given), for which the “activity change, negative = cytotoxic” value was -5.19%.
Same read-out and setting: next, `COc1cc(CNC(=O)c2cc3n(n2)CCCN(Cc2cccc(F)c2)C3=O)cc(OC)c1OC`: -22.8%; `COc1ccc(CC(=O)Nc2ccc(-c3nc4ccccc4s3)c(C)c2)cc1`: 10.3%; `Cc1ccc(OCC(=O)OCc2cc(=O)n3nc(C4CC4)sc3n2)cc1`: 0.043%.
`COc1ccc(OC)c(NC(=O)C2CCCN(S(=O)(=O)c3ccc4c(c3)CCCC(=O)N4)C2)c1` (stereo not given): the “activity change, negative = cytotoxic” value is -1.19%.
As to `c1ccc(-c2cc(N3CCCCC3)c3ccccc3n2)cc1`, the “activity change, negative = cytotoxic” value was -8.21%.
The same measure, in the same setting: next, `CNc1cncc(-c2cccc(C(=O)N3CCOCC3)c2)n1`: 0%.
On the same count and under the same terms, the figure for `CCCS(=O)(=O)N1CCC(n2c(C(F)(F)F)nc3cccnc32)CC1` is -14.7%; for `CCN(CC)c1ccc(NS(=O)(=O)c2cc(-c3cc(C)no3)ccc2C)c(C)c1` it is -19.5%; for `O=C(Nc1ccc2nc(SCCOc3ccccc3)sc2c1)c1ccco1` it is 4.12%.
With `O=C(COC(=O)c1ccccc1O)NCc1ccco1`, the “activity change, negative = cytotoxic” value was 10.9%.
Still for that read-out and setting: next, `CCOc1ccc(NC(=O)C(CC(C)C)N2Cc3ccccc3C2=O)cc1` (stereo not given): -18.3%.
For `CCOc1ccc(-n2c(O)c(/C=N/Nc3nc(C)cc(C)n3)c3ccccc3c2=O)cc1`, the Potency was 20.6 µM (active).
For the compound `Cc1ccc(CNC(=O)CSc2c(C)cnc3c2c(=O)n(C)c(=O)n3C)cc1`, the “activity change, negative = cytotoxic” value was 7.68%.
Still for that read-out and setting: next, `CCCCn1c(=N)c(S(=O)(=O)c2ccccc2)cc2c(=O)n3cccc(C)c3nc21`: 0.0272%.
`CCN(CC)S(=O)(=O)c1ccc(N(C)CCc2ccc(OC)c(OC)c2)nc1`: the “activity change, negative = cytotoxic” value was -18.5%.
As to `Cc1ccc(-c2nc3ccccn3c2Nc2c(C)cccc2C)o1`, the “activity change, negative = cytotoxic” value is -3.73%.
The same measure, in the same setting: the figure for `CC1(C)C=Cc2c(ccc(C(=O)/C=C/c3ccccc3)c2O)O1` is 9.25%.
